Data as given in PubChem BioAssay.
Active and inactive are the calls of the source. Unless noted, how the calls were made is not given here.

Legend:
[1] = HepG2 liver cancer cell viability effects, profiling panel, resazurin fluorescence, 24 h, PK04 Diversity Set (AID 1172); conditions: higher = more signal
[2] = basal S. cerevisiae growth modulation, no modifier, primary screen, OD600, strain BY4716, 24 h, basal condition (AID 1173); conditions: OD600, 24 h, higher = more signal, called active from +8 up or from −8 down
[3] = MM1S myeloma cell viability, profiling panel, resazurin fluorescence, basal, 24 h, PK04 Diversity Set (AID 1174); conditions: higher = more signal, called active from +8 up or from −8 down;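 further: MM1S multiple myeloma cell line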
[4] = target: Dihydroorotate dehydrogenase (quinone), mitochondrial (Plasmodium falciparum (isolate 3D7)) (UniProt Q08210); experiment: PfDHODH enzyme inhibitors, primary screen, biochemical, C-terminal His tag, absorbance 600 nm (AID 1175); conditions: DCIP absorbance 600 nm, higher = more signal, called active from +8 up or from −8 down;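 further: recombinant parasite enzyme with a five histidine tag at its C terminus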
[5] = P. aeruginosa biofilm formation inhibitors, primary screen, strain PAO1, LB-PBS medium, absorbance 600 nm (AID 1176); conditions: P. aeruginosa PAO1 growth/biofilm, A600, 12 h; higher = more signal
[6] = S. cerevisiae RM11-1a growth modifiers, primary screen, strain RM11-1a, OD600, basal, 24 h (AID 1177); conditions: OD600, 24 h, higher = more signal, called active from +8 up or from −8 down;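 further: cultures grown under basal conditions with no added stressor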
[7] = E. coli acrAB mutant growth effects, primary screen, E. coli filamentation inducers, strain DRC39, OD650, 24 h (AID 1178); conditions: higher = more signal, called active from +8 up or from −8 down;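 further: growth measured as culture turbidity by optical density at 650 nm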
[8] = E. coli acrAB mutant growth effects, primary screen, E. coli filamentation inducers, strain DRC39, OD650, 48 h (AID 1179);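 further: screen aims at cell division blockers that make cells filament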; conditions: E. coli DRC39 delta-acrAB growth, higher = more signal, called active from +8 up or from −8 down
[9] = RPMI8226 myeloma cell viability, profiling panel, resazurin fluorescence, basal, 24 h, PK04 Diversity Set (AID 1180); conditions: higher = more signal;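 further: RPMI8826 multiple myeloma cell line at 5000 cells per well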
[10] = target: E3 ubiquitin-protein ligase XIAP (Homo sapiens) (UniProt P98170); experiment: XIAP binders, primary screen, biophysical, small-molecule microarray, fluorescence 635 nm (AID 1181); conditions: small-molecule microarray binding, higher = more signal;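 further: score merges 667 nm emission and signal to noise over triplicate slides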
[11] = system: XIP peptide (Xip251-270) binding; experiment: small-molecule binders of XIP peptide, primary screen, biochemical, small-molecule microarray, fluorescence 635/667 nm, 0.1 µg/mL protein (AID 1182); conditions: fluorescent protein binding, 635 nm, higher = more signal, called active from +8 up or from −8 down
XIP peptide (Xip251-270) = experiment: small-molecule binders of XIP peptide, primary screen, biochemical, small-molecule microarray, fluorescence 635/667 nm, 0.5 µg/mL protein (AID 1183); conditions: small-molecule microarray binding, fluorescence 635 nm; higher = more signal
[12] = Plasmodium falciparum growth inhibition, primary screen, strain 3D7, DAPI fluorescence, 100 nL (AID 1184);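 further: parasites grown inside human red blood cells in medium with human serum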; conditions: P. falciparum 3D7 growth, 3 d, higher = more signal
[13] = target: Homeobox protein Hox-A13 (Mus musculus) (UniProt Q62424); experiment: inhibitors of HoxA13-DNA binding, primary screen, biochemical, fluorescence polarization, labeled oligonucleotide (AID 1185); conditions: 15 min, higher = more signal, called active from +8 up or from −8 down
[14] = inhibitors of hydroxyurea-induced Chk1 phosphorylation, primary screen, imaging, HeLa, phospho-Chk1 antibody, percent positive cells (AID 1186); conditions: hydroxyurea-induced phospho-Chk1 immunofluorescence imaging, higher = more signal
[15] = inhibitors of hydroxyurea-induced Chk1 phosphorylation, primary screen, imaging, HeLa, phospho-Chk1 nuclear intensity (AID 1187); conditions: hydroxyurea-induced phospho-Chk1 immunofluorescence imaging, higher = more signal

Sequence of Dihydroorotate dehydrogenase (quinone), mitochondrial (Plasmodium falciparum (isolate 3D7)) (Q08210 whole entry, looked up): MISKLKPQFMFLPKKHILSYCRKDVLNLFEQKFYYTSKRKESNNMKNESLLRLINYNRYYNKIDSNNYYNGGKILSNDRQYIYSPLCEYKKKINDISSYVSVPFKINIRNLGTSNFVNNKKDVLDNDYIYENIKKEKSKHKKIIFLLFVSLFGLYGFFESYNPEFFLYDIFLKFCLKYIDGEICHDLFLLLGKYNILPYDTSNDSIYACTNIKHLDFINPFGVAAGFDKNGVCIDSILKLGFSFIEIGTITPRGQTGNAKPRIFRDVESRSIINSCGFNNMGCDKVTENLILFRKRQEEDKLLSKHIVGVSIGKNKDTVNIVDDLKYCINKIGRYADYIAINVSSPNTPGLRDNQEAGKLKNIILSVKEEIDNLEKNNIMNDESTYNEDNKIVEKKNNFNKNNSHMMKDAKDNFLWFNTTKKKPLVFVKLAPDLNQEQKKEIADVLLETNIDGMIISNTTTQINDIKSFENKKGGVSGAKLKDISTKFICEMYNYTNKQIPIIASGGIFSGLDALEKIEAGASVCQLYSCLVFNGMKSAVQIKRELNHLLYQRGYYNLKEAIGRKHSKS
Sequence of Homeobox protein Hox-A13 (Mus musculus) (Q62424 whole entry, looked up): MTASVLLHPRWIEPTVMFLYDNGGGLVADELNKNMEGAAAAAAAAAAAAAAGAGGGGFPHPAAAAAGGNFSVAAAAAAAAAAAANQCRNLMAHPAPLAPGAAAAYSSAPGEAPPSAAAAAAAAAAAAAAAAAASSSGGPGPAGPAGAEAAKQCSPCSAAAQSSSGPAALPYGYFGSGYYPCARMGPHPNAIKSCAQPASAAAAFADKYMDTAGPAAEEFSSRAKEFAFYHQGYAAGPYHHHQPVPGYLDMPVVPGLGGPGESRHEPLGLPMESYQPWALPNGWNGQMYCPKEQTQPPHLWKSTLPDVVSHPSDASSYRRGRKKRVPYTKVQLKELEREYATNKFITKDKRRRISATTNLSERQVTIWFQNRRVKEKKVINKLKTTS
Sequence of E3 ubiquitin-protein ligase XIAP (Homo sapiens) (P98170 whole entry, looked up): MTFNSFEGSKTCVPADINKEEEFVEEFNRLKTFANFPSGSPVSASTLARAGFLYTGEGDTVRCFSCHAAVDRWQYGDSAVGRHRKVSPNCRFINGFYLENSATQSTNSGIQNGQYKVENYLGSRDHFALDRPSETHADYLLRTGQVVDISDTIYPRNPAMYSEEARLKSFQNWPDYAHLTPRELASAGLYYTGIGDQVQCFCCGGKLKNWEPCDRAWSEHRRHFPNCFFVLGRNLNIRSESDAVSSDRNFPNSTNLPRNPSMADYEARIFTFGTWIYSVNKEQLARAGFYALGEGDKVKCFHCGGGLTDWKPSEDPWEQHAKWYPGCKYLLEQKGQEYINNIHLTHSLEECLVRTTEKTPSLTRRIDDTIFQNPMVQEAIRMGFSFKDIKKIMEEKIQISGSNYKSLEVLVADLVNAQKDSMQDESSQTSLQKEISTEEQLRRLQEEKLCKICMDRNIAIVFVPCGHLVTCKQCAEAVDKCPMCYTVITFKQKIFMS

SMILES | z-score [1] | z-score [2] | z-score [3] | composite z-score [4] | z-score [5] | z-score [6] | z-score [7] | z-score [8] | z-score [9] | composite z-score [10] | composite z-score [11] | composite z-score (XIP peptide (Xip251-270)) | z-score [12] | z-score [13] | z-score [14] | z-score [15]
C=CCN1C(=O)[C@]2(O[C@H](CCO)[C@@H]([Si](C)(C)c3ccc(OC)cc3)[C@@H]2C)c2ccccc21 | -2.84 | -5.08 (inactive) | -1.46 (inactive) | 0.0196 (inactive) | 0.225 (inactive) | 1.55 (inactive) | -0.377 (inactive) | -1.46 (inactive) | -2.74 | -0.144 | 0.0965 (inactive) | 0.193 | -2.31 | -6.69 (inactive) | -1.17 (inactive) | -1.58 (inactive)
O=C1C2C=CC(C(O)C(c3ccccc3)c3ccccc3)N(Nc3ccccc3)C2C(=O)N1c1ccccc1 (configuration not stated) | 0.9 | -0.659 (inactive) | -1.05 (inactive) | 1.09 (inactive) | 1.26 (inactive) | 0.347 (inactive) | -0.615 (inactive) | -0.0085 (inactive) | -0.403 | 0.34 | 2.35 (inactive) | 0.722 | -0.28 | -1.33 (inactive) | -0.571 (inactive) | -0.706 (inactive)
CN(C)CCCC[C@@H]1NC(=O)[C@H]2C[C@@H](C(=O)O)[C@@H](c3cccc(OCCO)c3)N2C1=O | 0.629 | -1.12 (inactive) | 0.499 (inactive) | -0.614 (inactive) | -0.0185 (inactive) | -0.452 (inactive) | -0.0925 (inactive) | -0.151 (inactive) | 0.546 | 0.332 | 0.432 (inactive) | 0.288 | -0.133 | -1.71 (inactive) | -0.791 (inactive) | -0.55 (inactive)
CC(C)CNC(=O)[C@@H]1c2ccccc2C(=O)N(CC23CC4CC(CC(C4)C2)C3)[C@H]1c1ccc(CO)cc1 | 0.82 | -1.17 (inactive) | 1.93 (inactive) | -0.42 (inactive) | -0.397 (inactive) | -0.0966 (inactive) | 0.256 (inactive) | 0.339 (inactive) | 0.281 | -0.13 | 0.41 (inactive) | 0.613 | -2.11 | -3.84 (inactive) | -0.282 (inactive) | -0.0264 (inactive)
CO[C@H]1O[C@H](CO)[C@@H](OC(=O)Nc2ccc(C(F)(F)F)cc2)[C@H](OC(=O)Nc2ccccc2-c2ccccc2)[C@@H]1OC(=O)Nc1ccccc1-c1ccccc1 | -0.889 | 0.28 (inactive) | -1.74 (inactive) | 0.0823 (inactive) | 0.77 (inactive) | 1.21 (inactive) | -1 (inactive) | 0.0484 (inactive) | -0.94 | -0.184 | 1.39 (inactive) | 0.827 | -2.28 | -4.13 (inactive) | 0.206 (inactive) | 0.0324 (inactive)
CN(C)CCCC[C@@H]1NC(=O)[C@H]2C[C@@H](C(=O)NCc3ccc(F)cc3)[C@@H](c3ccc(O)cc3)N2C1=O | 0.222 | -0.549 (inactive) | 0.766 (inactive) | -1.54 (inactive) | -0.832 (inactive) | -0.649 (inactive) | 0.11 (inactive) | 0.182 (inactive) | 0.382 | 0.207 | 2.07 (inactive) | 0.934 | -0.057 | -1.36 (inactive) | 0.806 (inactive) | 1.32 (inactive)
COCCOC(=O)N1C(=O)[C@@]2(c3ccccc31)[C@H](c1ccc(OCCO)cc1)N1[C@H](c3ccccc3)[C@H](c3ccccc3)OC(=O)[C@H]1[C@@H]2C(=O)N1CCN(c2ncccn2)CC1 | 0.19 | 1.03 (inactive) | -0.268 (inactive) | -0.0117 (inactive) | 1.89 (inactive) | 2.29 (inactive) | -0.441 (inactive) | -0.849 (inactive) | 0.603 | 0.0548 | 0.522 (inactive) | 0.772 | -2.33 | -0.376 (inactive) | 0.0223 (inactive) | 0.242 (inactive)
